The text below walks through data of PubChem BioAssay (NCI).

Common to all, as to assay: NCI-60 one-dose screen, 48 h (100 = growth as untreated, 0 = no growth, -100 = all killed)
Assay [1] deals with DU-145 prostate. Conditions: 10 µM unless noted.
Assay [2] relates to K-562 leukemia. Conditions: 10 µM unless noted.
In assay [3] the test system is MALME-3M melanoma. The note with it: 10 µM unless noted.
The subject of assay [4] is MDA-MB-231 breast. The note with it: 10 µM unless noted.
The test system of assay [5] is SF-268 CNS. Conditions: 10 µM unless noted.
In assay [6] the test system is SF-295 CNS. Conditions: 10 µM unless noted.
The test system of assay [7] is SF-539 CNS. The note with it: 10 µM unless noted.
For assay [8], the system named is UACC-257 melanoma. The note with it: 10 µM unless noted.
Assay [9] has as its system M14 melanoma. The note with it: 10 µM unless noted.
Assay [10] deals with HCT-15 colon. Conditions: 10 µM unless noted.
In assay [11] the test system is HT29 colon. Conditions: 10 µM unless noted.
In assay [12] the test system is SNB-75 CNS. Conditions: 10 µM unless noted.
Assay [13] relates to SNB-19 CNS. The note with it: 10 µM unless noted.
For assay [14], the system named is U251 CNS. Conditions: 10 µM unless noted.
The subject of assay [15] is PC-3 prostate. The note with it: 10 µM unless noted.
The test system of assay [16] is SK-MEL-5 melanoma. Conditions: 10 µM unless noted.
Assay [17] relates to UACC-62 melanoma. The note with it: 10 µM unless noted.
The subject of assay [18] is LOX IMVI melanoma. The note with it: 10 µM.
Assay [19] has as its system SK-MEL-28 melanoma. The note with it: 10 µM unless noted.
Assay [20] concerns RXF 393 renal. Conditions: 10 µM unless noted.

Structures are written as SMILES. This is part of a sample that, as a whole, favours compounds with a hit. Of some 83,000 tested, about 20% had one in any assay.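 Cells were grown in 96-well plates and exposed to the test compound at a single concentration for 48 hours; results are reported as percent growth, with values below 10 considered active.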 Unmarked numbers belong to inactive results. Active and inactive are the calls of the source.

On to `Cc1ccc(/C=C/c2n(Cc3ccc4ccccc4c3)c3ccccc3[n+]2Cc2ccc3ccccc3c2)cc1`, for which the growth in [1] was -90.1% (active); in [2], -25.6% (active); in assay [3], -90.2% (active); in [4], -47.3% (active); in [5], -65.1% (active); in assay [6], -98.5% (active). Moreover, the growth is -96.5% (active) in assay [7]; -71.5% (active) in assay [8]; -74.1% (active) in assay [9]; -86.2% (active) in assay [10]; -50.4% (active) in [11]; -88.3% (active) in assay [12]. Further, the growth in [13] is -58.5% (active); in [14] it was -42.1% (active); in assay [15], -88.3% (active); in assay [16], -100% (active); in assay [17], -63.6% (active); in [18] it was -87.9% (active). Besides, the growth in [19] is -92.3% (active).

For `C=C1CC[C@@H]2[C@]3(C)COC(c4cn[nH]c4-c4ccc(C)cc4)O[C@@H]3CC[C@@]2(C)[C@@H]1C/C=C1/C(=O)OCC1O` (stereo partly specified), the growth in assay [1] was 37.2%; in [2], 2.59% (active); in assay [3], -52.6% (active); in assay [20], -31.7% (active); in [5], 54.2%; in assay [6], 49.5%. Besides, the growth in assay [7] was -88.1% (active); in [8], -0.178% (active); in assay [9], -42.2% (active); in assay [10] it was -72.9% (active); in assay [11], -6.69% (active); in [12] it was 87.8%. In addition, the growth in assay [13] was 37.7%; in assay [14], -63.3% (active); in [15], 37.6%; in assay [16], -63.9% (active); in assay [17], -31.3% (active); in assay [19] it was 6.8% (active).

`Cc1c(C(=O)NNC(=O)c2ccc(Cl)cc2)nnn1-c1ccc(Cl)cc1`: the growth in assay [1] was 108%; in assay [2], 86.3%; in assay [3] it was 86.9%; in assay [20], 92.7%; in assay [5], 105%; in assay [6] it was 82.7%. Also, the growth was 99.6% in assay [7]; 94.1% in assay [8]; 93.6% in assay [9]; 93.5% in assay [10]; 92.3% in assay [11]; 83.6% in [12]. Moreover, the growth is 95.1% in assay [13]; 99.8% in assay [14]; 95.4% in assay [15]; 99.5% in [16]; 86.1% in [17]; 94% in assay [19].

For the compound `C=C1CC[C@@H]2[C@]3(C)COC(c4cn(-c5ccccc5)nc4-c4ccccc4)O[C@@H]3CC[C@@]2(C)[C@@H]1C/C=C1/C(=O)OC[C@H]1O` (stereo partly specified), the growth in assay [1] is 8.33% (active); in [2], -29.9% (active); in assay [3], -90.2% (active); in assay [20] it was -90.8% (active); in assay [5], 8.39% (active); in assay [6], -97.5% (active). Also, the growth in assay [7] is -98.6% (active); in assay [8] it was -77.2% (active); in [9] it was -80.4% (active); in assay [10], -87% (active); in assay [11] it was -70.4% (active); in assay [12], -18.8% (active). Besides, the growth in [13] was -60.8% (active); in assay [14], -88.5% (active); in assay [15], -26.8% (active); in assay [16], -100% (active); in assay [17], -93.8% (active); in assay [19], -84.2% (active).

With `CC1=C(C(=O)OC(C)C)C(c2cccc(O)c2)NC(=S)N1` (stereo unspecified), the growth was 104% in assay [1]; 83.2% in assay [2]; 92.7% in assay [3]; 110% in assay [20]; 109% in assay [5]; 96.8% in assay [6]. Moreover, the growth in assay [7] is 94.7%; in [8], 92.8%; in [9], 109%; in assay [10] it was 106%; in [11], 102%; in [12], 105%. The growth in assay [14] is 103%; in [15], 107%; in assay [16], 98.8%; in [17], 91.3%; in assay [19] it was 103%.

For `O=C(O)c1ccc(-c2ccc(/C=N/NC(=O)c3[nH]c4ccc(Br)cc4c3-c3ccccc3)o2)cc1`, the growth in assay [1] was 38.8%; in assay [2], 7.51% (active); in assay [3], 34.6%; in assay [20] it was -1.82% (active); in assay [5], 10.5%; in assay [6], 6.58% (active). Also, the growth was -36.9% (active) in assay [7]; 45.5% in assay [8]; 0.786% (active) in assay [9]; 7.24% (active) in assay [10]; 34.5% in assay [11]; -8.96% (active) in assay [12]. Moreover, the growth was 13% in [13]; 1.17% (active) in [14]; 20.8% in [15]; -9.61% (active) in assay [16]; 18% in assay [17]; 31.1% in assay [19].

On to `O=C(N/N=C/c1ccc(-c2ccc(O)cc2)o1)c1[nH]c2ccc(Br)cc2c1-c1ccccc1`, for which the growth is 0.567% (active) in assay [1]; 1.64% (active) in assay [2]; -26.8% (active) in assay [3]; -10% (active) in assay [20]; 12.7% in [5]; -68.7% (active) in [6]. Moreover, the growth is -59.2% (active) in assay [7]; 27.4% in assay [8]; 18.1% in [9]; 2.62% (active) in [10]; -34.8% (active) in [11]; -2.73% (active) in assay [12]. The growth in [13] is 10.3%; in assay [14] it was -29.2% (active); in assay [15] it was -6.14% (active); in assay [16], -82.9% (active); in assay [19] it was -27% (active).

With `C=C1CC[C@@H]2[C@]3(C)COC(c4cn(-c5ccccc5)nc4-c4cccc([N+](=O)[O-])c4)O[C@@H]3CC[C@@]2(C)[C@@H]1C/C=C1/C(=O)OC[C@H]1O` (stereo partly specified), the growth in assay [1] was 44.3%; in [2], -12.7% (active); in assay [3], -67.6% (active); in [20], -84.2% (active); in assay [5] it was 46%; in assay [6] it was -46.5% (active). Also, the growth in assay [7] was -96.4% (active); in [8], -68% (active); in assay [9], -51.2% (active); in [10], -74.2% (active); in assay [11], -59.7% (active); in assay [12] it was 109%. Besides, the growth in assay [13] was 23.5%; in assay [14], -73.9% (active); in assay [15] it was 16.5%; in assay [16], -99.6% (active); in assay [17] it was -71.7% (active); in assay [19] it was -47.9% (active).

For the compound `CC1=C(C(=O)OCc2ccccc2)C(c2ccc(-n3cncn3)cc2)n2c(nc3ccccc32)N1` (stereo unspecified), the growth in assay [1] was 67.7%; in assay [2], 14.3%; in [3], 50.9%; in [20], 52.2%; in assay [5], 71.5%; in assay [6], 19.9%. Moreover, the growth is 38.3% in [7]; 51.5% in [8]; 50.5% in assay [9]; 33.1% in assay [10]; 24.7% in assay [11]; 47.9% in assay [12]. The growth in assay [13] was 66.9%; in assay [14], 63.4%; in [15], 43.3%; in [16], 39.7%; in assay [17] it was 16.2%; in assay [19], 66.5%.
